Measured values from PubChem BioAssay AID743427 (Vanderbilt Specialized Chemistry Center, 2014).

Target: Metabotropic glutamate receptor 8 (Rattus norvegicus) (UniProt P70579)
Test: mGlu8 positive allosteric modulation fold shift – cell-based, rat receptor, Ga15, calcium, 10 µM, mechanism study for mGlu8/mGlu7 PAM project, SAR follow-up (AID 743427)
Conditions: rat mGlu8/Ga15, Fluo-4 calcium, glutamate CRC; glutamate CRC left shift; at 10 µM; stronger effect = higher value

## COC(=O)c1ccc(-n2c(C)cc(C(=O)CSc3ccc(NC(C)=O)cc3)c2C)cc1
  fold shift: 4.77
